Screening results (PubChem)
In the library only some 8% were active in any assay of this set; here they are far more common.
KB-V1 cytotox: qHTS assay for MDR1-selective chemotherapeutics: Primary screen using the drug-selected MDR subline cells KB-V1; KB-V1 MDR cells viability, CellTiter-Glo, 72 h; Potency, µM (series often up to 46.1 µM), usual class: cytotoxic; 400,000 compounds, 3.4% hits; note: % is set by controls: 0 for no effect and ±100 for the full control effect; nearly all actives have a fitted effect of over 60% in size
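Drug-selected KB-V1 cells, grown in DMEM lacking phenol red with 10% FBS, receive compound titrations; after three days at 37 degrees C, surviving cell ATP is quantified by CellTiter-Glo luminescence and responses normalized and curve-fitted.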
HT1080 IDH1KD tx: qHTS for induction of synthetic lethality in tumor cells producing 2HG: qHTS for the HT-1080-IDH1KD cell line | HT-1080 IDH1 knockdown viability, ATP luminescence, 48 h | Potency, µM (highest dose often 46.1 µM), inactives show at the highest dose activity, negative = toxicity, usual class: cytotoxic | 360,000 compounds, 2% hits;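 note: 0% = DMSO wells and -100% = cell-free medium wells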
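% activity derives from luminescence (CellTiter-Glo), normalised to DMSO and no-cell wells. HT-1080-IDH1KD cells, 750/well, had 48 h compound exposure at 37 °C.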
HT1080NT lethal: qHTS for induction of synthetic lethality in tumor cells producing 2HG: qHTS for the HT-1080-NT fibrosarcoma cell line | HT-1080-NT fibrosarcoma viability, CellTiter-Glo ATP luminescence, 48 h | 360,000 compounds, 1.6% hits | Potency, µM (series often up to 46.1 µM), inactives show top-dose activity, negative = less viability, actives largely listed as cytotoxic | AID 686970, 2013;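 note: NT is the 2HG producing partner of a matched IDH1 knockdown line; 0% = DMSO-treated cells and -100% = media-only wells without cells; nearly all actives have a fitted effect of over 55% in size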
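Luminescent CellTiter-Glo readout after 48 hours of compound exposure at 37 degrees C defined viability of HT-1080-NT cells. Activity was normalized to DMSO wells and cell-free media wells; concentration-response curves were fitted and assigned curve classes.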
MCF10A rereplic: A quantitative high throughput screen for small molecules that induce DNA re-replication in MCF 10a normal breast cells. MCF 10A DNA re-replication, Hoechst nuclear intensity, 48 h. Potency, µM (titrated, usually from 46.1 µM), inactives show top-dose activity, positive = re-replication, most hits filed as activators. 350,000 compounds, 2.9% hits; note: % of control where 0% means no effect; nearly all actives have a fitted effect of over 50% in size
SW480 rereplic: A quantitative high throughput screen for small molecules that induce DNA re-replication in SW480 colon adenocarcinoma cells | 340,000 compounds, 1.8% hits | AID 624297, 2012 | Potency, µM (series often up to 46.1 µM), inactives show at the top dose re-replication activation, actives largely listed as activators | SW480 DNA re-replication, Hoechst DNA content imaging, 48 h; note: % of control where 0% means no effect; nearly all actives have a fitted effect of over 55% in size
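Per well, 250 cells were exposed to pinned compound for 48 hr. Nuclear DNA was visualised with Hoechst (40 min, 37 C) and total object intensity recorded by fluorescence scanning.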
KB-3-1 tox: qHTS assay for MDR1-selective chemotherapeutics: Primary screen using the parental adenocarcinoma cell KB-3-1 | 400,000 compounds, 1.4% hits | KB-3-1 viability, CellTiter-Glo ATP luminescence, 72 h | Potency, µM (top dose mostly 46.1 µM), most hits filed as cytotoxic; note: % is set by controls: 0 for no effect and ±100 for the full control effect; nearly all actives have a fitted effect of over 60% in size
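Here the drug-naive KB-3-1 line serves as comparator for MDR sub-line selectivity; cells received compound titrations, 72 h at 37 °C, then CellTiter-Glo readout.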
Numbers without * were called inactive; i = inactive; ? = inconclusive; · = no result shown; [ ] = remark or other dose. Calls come from the whole dose curve; as a rule, active = well fitted curve in the direction sought with a large enough effect; inconclusive = small, poorly fitted or top-dose-only effect, or another doubt; inactive = no such curve, though single readings can be large; an effect the other way counts as inactive or inconclusive. Potency is the fitted concentration of half-maximal effect.

SMILES	KB-V1 cytotox	HT1080 IDH1KD tx	HT1080NT lethal	MCF10A rereplic	SW480 rereplic	KB-3-1 tox
Cc1ccc(C)c(NC(=S)NNC(=O)c2cc3c(s2)CCC(C)C3)c1 (configuration not stated)	i	11.7%	2.8%	?	-2.4%	i
Clc1ccc(-c2nc(NCCN3CCOCC3)c3ccccc3n2)cc1	4.11µM*	?	?	?	?	i
CSc1nnc2c3ccccc3n(CCc3ccccc3)c2n1	i	?	-16.0%	?	?	9.2µM*
COC(=O)[C@@]12C[C@@H](CC(=O)NCc3ccccc3)C(=O)N(Cc3ccc4c(c3)OCO4)C1=CCC(C)(C)C2	20.6µM*	?	?	·	·	?
Cc1ccc(S(=O)(=O)CCSc2cccc(C(=O)O)c2)cc1	i	-2.3%	-1.1%	-0.9%	-40.5%	i
O=C(CCl)Nc1cccc(Oc2cnccn2)c1	?	?	?	?	51.2%	20.6µM*
CC(=O)Nc1ccc(NC(=O)c2c(-c3ccccc3)noc2C)cc1	i	·	·	·	·	i
COc1ccc(OCC(=O)Nc2ccc(OC)c(S(=O)(=O)N3CCCCC3)c2)cc1	i	?	-17.7%	?	16.4µM*	20.6µM*
Cc1ccccc1NC(=O)c1ccc(NC(=O)N2CCSc3ncccc32)cc1	i	·	·	·	·	i
COc1ccc(N(C(=O)c2cccnc2)S(=O)(=O)c2ccc3c4c(cccc24)C(=O)N3C)cc1	16.4µM*	?	?	?	-5.7%	i
COc1cc(/C=N/NC(=O)c2cc(-c3ccccc3)nc3ccccc23)ccc1O	i	?	-25.0%	15.9%	0.4%	i
O=C(Nc1ccc(N2CCCCCC2)cc1)c1ccccc1Cl	?	8.2µM*	11.6µM*	6.51µM*	13µM*	?
COc1ccc(C)c2sc(=NC(=O)c3ccccc3)n(C)c12	i	2.1%	1.2%	21.7%	-8.7%	i
Cc1cc(C)nc(NC(=O)CCN2C(=O)c3ccccc3S2(=O)=O)n1	i	1.2%	2.9%	3.4%	-1.9%	i
Oc1ccccc1C=Nc1cccc2ccccc12	i	-11.6%	-3.1%	-2.1%	-5.8%	i
O=C(CCS(=O)(=O)c1ccccc1)Nc1nc2ccc(F)cc2s1	i	-10.4%	-14.6%	?	?	?
CC1(C)C(=O)OC(c2c(F)c(F)c(F)c(F)c2F)C2(CCCCC2)C1=O (configuration not stated)	i	8.9%	7.2%	8.2%	-1.6%	i
Nc1c(C(=O)Nc2ccccc2)c2nc3ccccc3nc2n1CCCN1CCOCC1	?	18.4µM*	23.1µM*	10.3µM*	18.4µM*	i
Cn1c(C(=O)N2CCCC(C(=O)NCCc3ccccc3)C2)cc2sccc21 (configuration not stated)	?	?	?	1.2%	-1.3%	?
CC(C)C[C@@H]1CC2=C(C(=O)OC(C)(C)O2)[C@H](CCc2ccccc2)O1	?	0.5%	-24.3%	·	·	i
COc1ccc(-c2cc(C)no2)cc1S(=O)(=O)NCc1cccc(C)c1	?	?	18.4µM*	?	?	?
Cc1cc(N2C3CCC2CC(O)(c2ccc(F)cc2)C3)nc(-c2ccccc2)n1 (configuration not stated)	i	-4.0%[9.24 µM]	14.1µM*	0.6%	-0.5%	i
Cc1cc(C(=O)Nc2sc3c(c2C#N)CCC(C)C3)no1 (configuration not stated)	11.6µM*	?	?	9.2µM*	?	?
